Assay outcomes deposited in PubChem by several laboratories.
S1P4 agonist: human S1P4 receptor agonism; O95977; S1P4-expressing cell line, agonist reporter assay; activation, % at 4.98 µM; 0.35% of 220,000 active; AID 1509; in the data active = activation above about 11%;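 also: 0% = DMSO vehicle and 100% = reference agonist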
Target sequence (O95977 whole entry, looked up): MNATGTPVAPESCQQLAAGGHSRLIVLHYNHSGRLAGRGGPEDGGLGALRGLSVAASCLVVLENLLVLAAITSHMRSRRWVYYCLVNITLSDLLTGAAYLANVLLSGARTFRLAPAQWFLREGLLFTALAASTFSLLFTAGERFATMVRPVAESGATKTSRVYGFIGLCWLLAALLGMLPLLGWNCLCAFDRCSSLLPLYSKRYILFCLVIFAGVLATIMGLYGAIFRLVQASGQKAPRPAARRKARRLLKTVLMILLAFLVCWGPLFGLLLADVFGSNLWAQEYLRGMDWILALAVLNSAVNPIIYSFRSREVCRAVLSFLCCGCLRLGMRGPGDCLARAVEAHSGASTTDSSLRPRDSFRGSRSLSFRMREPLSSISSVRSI
CHOP inh: inhibitors of CHOP induction in ER stress response; CHO-K1 CHOP-promoter luciferase, tunicamycin-induced, 15-18 h; AID 2732; inhibition, % at 10 µM; 3.8% of 220,000 active;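 active = compounds that reduced the stress-induced luciferase reporter signal by more than about 70% of percent inhibition, limit read from the data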;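 also: 0% = tunicamycin plus vehicle and 100% = wells without tunicamycin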
Hsp70 act: transcriptional activators of Hsp70; 0.04% of 200,000 active; HeLa Hsp70 promoter luciferase reporter, luminescence; scaled: vehicle 0, proteasome-inhibitor control 100%; activation, % at 10 µM; AID 1203;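 active = activation above the mean across all tested compounds plus 3 SD, cutoff set per campaign, cut at about 5.5% in these data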;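 also: 100% = MG132 at 30 µM as the positive control and 0% = DMSO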
S1P4 antag: blocks the human S1P4 receptor; AID 1510; O95977; S1P4-expressing cells, antagonist mode, reporter read-out; inhibition, % at 4.98 µM; 0.26% of 220,000 active; in the data active = inhibition above about 29%;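 also: 0% = wells stimulated with agonist and 100% = vehicle wells without agonist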
CHOP confirm: confirmation of CHOP induction inhibitors. inhibition, % at 10 µM. shares compounds with CHOP inh. AID 504437. CHO-CHOP promoter luciferase reporter, tunicamycin-induced, luminescence. 45% of 2,100 active;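 active = mean of three repeat readings of reporter signal inhibition above a set limit, cut at about 70% in these data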;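 also: 0% = tunicamycin plus vehicle and 100% = wells lacking tunicamycin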
An asterisk follows results filed as active; nt = not tested or not shown. This is a sample that favours compounds with a hit; in the whole collection about 4.2% have one here.

SMILES	S1P4 agonist	CHOP inh	Hsp70 act	S1P4 antag	CHOP confirm
O=C(NC1CC1)C1=C[C@@H](c2ccccc2)C[C@@H](OCCCCO)O1	1	21	0	-5	nt
OC(CNCc1ccco1)Cn1c2ccc(Br)cc2c2cc(Br)ccc21 (stereo unspecified)	-3	108*	0	3	46
O=C(OCC(F)(F)F)c1cccc(COc2ccc3ccccc3c2)c1	0	97*	-1	10	116*
O=C(COc1ccc(Cl)cc1Cl)NCCC1=CCCCC1	-2	107*	0	-7	115*
COc1cc(/C=C(\C#N)c2nc3ccccc3[nH]2)cc(OC)c1O	2	-17	0	-14	nt
O=c1c2c(nc3n1CCCCC3)-c1ccccc1CC21CCCCC1	5	-7	0	-24	nt
N#CC(C#N)=C1C=CC=CN1/C(=C\c1ccccc1Cl)C(=O)c1ccccc1	1	107*	1	2	125*
CCOC(=O)c1c(C)[nH]c(N=Nc2ccccc2)c1C	2	-34	0	5	nt
Cc1ccc(C)c(NC(=S)NC(NC(=O)/C=C/c2ccccc2)C(Cl)(Cl)Cl)c1 (stereo unspecified)	2	107*	0	-10	92*
O=C(COc1ccccc1Cl)NCc1ccco1	-2	31	0	-9	nt
CC(C)CCN1CCN(Cc2nc(-c3ccccc3)cs2)CC1CCO (stereo unspecified)	0	-12	0	4	nt
CC1CCN(CCCNC(=O)CCCNC(=O)Cn2cnc3sc4c(c3c2=O)CCCC4)CC1	1	-19	0	2	nt
COc1ccc(S(=O)(=O)n2nc(-c3cc(OC)c(OC)c(OC)c3)cc2N)cc1OC	-1	-30	0	1	nt
Cc1cc(Cl)ccc1OCC(=O)N[C@@H](Cc1ccccc1)c1nc2ccccc2[nH]1	2	108*	0	-10	115*
O=C(Nc1nnc(CC2=CCCCC2)s1)Nc1ccccc1F	0	98*	nt	-14	6
O=C(NC(Cc1c[nH]c2ccccc12)C(=O)O)c1ccc(F)cc1 (stereo unspecified)	0	-31	0	-15	nt
Clc1ccc2c(N/N=C/c3ccc(Br)cc3)ccnc2c1	0	103*	0	-4	96*
COc1ccccc1NCC(=O)N/N=C(\C)c1ccc(Br)s1	2	98*	0	2	40
CCN1CCCC1CNC(=O)c1cc2c(C)nc3ccccc3c2o1 (stereo unspecified)	1	nt	1	-1	nt
COc1cc(/C=C2\COC/C(=C\c3cc(OC)c(OC)c(OC)c3)C2=O)cc(OC)c1OC	2	106*	nt	17	111*
COc1ccc(-c2nc3c4c(ncn3n2)-c2ccccc2CC42CCCC2)cc1	0	4	0	-17	nt
CCNc1nc(Oc2c(Cl)cccc2Cl)cc(C(F)(F)F)n1	1	98*	0	12	102*
COc1ccc(C(C[N+](=O)[O-])C2(c3ccc(OC)c(OC)c3)C(=O)c3ccccc3C2=O)cc1 (stereo unspecified)	0	104*	-1	12	-165
CCOC(=O)c1[nH]c2ccc(OC)cc2c1NC(=O)/C=C/c1ccc2c(c1)OCO2	1	102*	0	2	-17
Cc1ccccc1N(CC(=O)NC1CCCC1)C(=O)c1oc(C(C)(C)C)cc1C	-1	15	0	-18	nt
SMILES	S1P4 agonist	CHOP inh	Hsp70 act	S1P4 antag	CHOP confirm
CC(C)(C)C1CCc2onc(C(=O)Nc3cccc(O)c3)c2C1 (stereo unspecified)	1	109*	0	0	25
CCOc1cccc(CN2CCN(c3cccc(C(F)(F)F)c3)CC2)c1O	0	100*	0	0	79*
c1ccc(CSc2nnnn2-c2ccccc2)cc1	0	15	0	0	nt
CSc1ccc(C2c3[nH]c4ccccc4c3CCN2C(=O)c2cc(C)n(C)n2)cc1 (stereo unspecified)	0	19	0	20	nt
NS(=O)(=O)c1ccc(N/N=C2/CCCCC2C2CCCCC2)c([N+](=O)[O-])c1 (stereo unspecified)	0	108*	0	-2	115*
Cc1onc(-c2ccccc2)c1C(=O)N/N=C/c1cn(C)c2ccccc12	-1	-3	0	-13	nt
O=C(NC(c1ccc(Cl)cc1)c1cc(Cl)c2cccnc2c1O)c1cccnc1 (stereo unspecified)	1	110*	0	-13	38
Cn1ncc(S(=O)(=O)Cc2ccccc2)c(Cl)c1=O	0	102*	nt	2	-3
Nc1[nH][nH]c(=O)c1N=Nc1cccc(Cl)c1	-2	-13	0	2	nt
CCOC(=O)C1=C(C)N=C2c3ccccc3C(=O)C2C1c1ccccc1 (stereo unspecified)	-2	24	0	4	nt
